Mean motility score data for 24 compounds are collected here from the supplement of paper PMC10503962.

This assay deals with Trichuris muris adult worms. As to the kind of experiment: mean motility score (Paragon pixel variance) of adult worms (arbitrary units); higher = more motile worms, i.e. less anthelmintic effect; extreme values may be limits of the assay. The following applies: 100 µM; 24 h. As to the method:
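Primary ex vivo screen of 409 approved drugs against adult Trichuris muris worms: one worm per well in RPMI-1640 with penicillin/streptomycin, 100 µM drug in 1% DMSO, 37 °C, 5% CO2 for 24 h. Motility was recorded with INVAPP (200-frame movies) and scored with the Paragon pixel-variance algorithm. Values are means of triplicate wells run on three occasions; levamisole was the positive control and DMSO the negative control.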
`CN(C)C(=O)Oc1ccc[n+](C)c1.[I-]` [pyridostigmine iodide] displayed a mean motility score of 2610.

Take `Cl.O=C(CCCN1CCC(n2c(=O)[nH]c3ccccc32)CC1)c1ccc(F)cc1` [benperidol hydrochloride]: the mean motility score turned out to be 3960.

In turn, `CC(C)C[C@H]1C(=O)N2CCC[C@H]2[C@]2(O)O[C@](NC(=O)C3C=C4c5cccc6[nH]c(Br)c(c56)C[C@H]4N(C)C3)(C(C)C)C(=O)N12.CS(=O)(=O)O` (some centres undefined) [bromocriptine methanesulfonate] yielded a mean motility score of 2300.

With `COc1cc([C@@H]2c3cc4c(cc3[C@H](O)[C@H]3COC(=O)[C@H]23)OCO4)cc(OC)c1OC` [podofilox], the mean motility score amounted to 3650.

`[O-][n+]1ccccc1S` [pyrithione] showed a mean motility score of 3120.

`C#C[C@]1(O)CC[C@H]2[C@@H]3CCC4=CC(=O)CC[C@]4(C)[C@H]3CC[C@@]21C` [ethisterone] showed a mean motility score of 1590.

As for `CN1C[C@H](C(=O)N[C@]2(C)O[C@@]3(O)[C@@H]4CCCN4C(=O)[C@H](Cc4ccccc4)N3C2=O)CC2c3cccc4[nH]cc(c34)C[C@H]21.CS(=O)(=O)O` (some centres undefined) [dihydroergotamine methanesulfonate], the mean motility score was 1730.

As to `COc1cc2c(c(OC)c1OC)-c1ccc(OC)c(=O)cc1[C@@H](NC(C)=O)CC2` [colchicine], the mean motility score is 1420.

Compound `C[C@H](N)[C@H](O)c1ccc(O)c(O)c1` [levonordefrin] displayed a mean motility score of 2110.

With `CC[C@H]1[C@H]2CC3[C@@H]4N(C)c5ccccc5[C@]45C[C@H]([C@@H]2C5O)N3[C@@H]1O` (some centres undefined) [ajmaline], the mean motility score is 1790.

For the compound `C#CCN(C)[C@H](C)Cc1ccccc1.Cl` [selegiline hydrochloride], the mean motility score was 2950.

In turn, `CCCN1C[C@H](CSC)C[C@@H]2c3cccc4[nH]cc(c34)C[C@H]21.CS(=O)(=O)O` [pergolide mesylate] registered a mean motility score of 3150.

For the compound `CN(C)C(=O)Oc1cccc([N+](C)(C)C)c1.COS(=O)(=O)[O-]` [neostigmine methylsulfate], the mean motility score stood at 1600.

As for `CC(C)N(CCC(C(N)=O)(c1ccccc1)c1ccccn1)C(C)C` (centres undefined) [disopyramide], the mean motility score turned out to be 1630.

In turn, `COc1ccc(CCN2CCC(Nc3nc4ccccc4n3Cc3ccc(F)cc3)CC2)cc1` [astemizole] yielded a mean motility score of 0.

In turn, `COc1ccc(C(CN(C)C)C2(O)CCCCC2)cc1.Cl` (centres undefined) [venlafaxine hydrochloride] returned a mean motility score of 1570.

On to `CN(C)C(=O)Oc1cc(OC(=O)N(C)C)cc(C(O)CNC(C)(C)C)c1.Cl` (centres undefined) [bambuterol hydrochloride], for which the mean motility score stood at 1410.

With `CC[C@@H](CO)NC(=O)[C@@H]1C=C2c3cccc4[nH]cc(c34)C[C@H]2N(C)C1.O=C(O)/C=C\C(=O)O` [methylergonovine maleate], the mean motility score is 2650.

`C[N+](C)(C)CCCCCCCCCC[N+](C)(C)C.[Br-].[Br-]` [decamethonium bromide] came in with a mean motility score of 2280.

In turn, `N[C@@H](Cc1cc(Br)c(O)c(Br)c1)C(=O)O` [3,5 dibromotyrosine] had a mean motility score of 3040.

`C=CCN1CC[C@]23c4c5ccc(O)c4O[C@H]2C(=O)CC[C@@]3(O)[C@H]1C5.Cl` [naloxone hydrochloride] returned a mean motility score of 3870.

Consider `O=C1CC[C@@]2(O)[C@H]3Cc4ccc(O)c5c4[C@@]2(CCN3CC2CC2)[C@H]1O5` [naltrexone], for which the mean motility score amounted to 3530.

As to `CCOP(=O)(OCC)Oc1ccc([N+](=O)[O-])cc1` [paraoxon], the mean motility score is 0.

Regarding `CNC(=O)Oc1ccc2c(c1)[C@]1(C)CCN(C)[C@@H]1N2C` [physostigmine], the mean motility score was found to be 3170.
